# Data: PubChem BioAssay (NCATS)
# Unmarked numbers belong to inactive results. Results filed as inconclusive are left out. A call without a number means that no potency is given here. The source made the active and inactive calls. Calls follow the shape of the dose curve; as a rule, active = well fitted curve in the direction sought with a large enough effect; inconclusive = small, poorly fitted or top-dose-only effect, or another doubt; inactive = no such curve, though single readings can be large; an effect the other way counts as inactive or inconclusive.
# How the values were obtained:
# [1] = biological target: Glutathione peroxidase 1 (Homo sapiens) (UniProt P07203); assay: Primary qHTS Assay for Inhibitors of Recombinant Selenoprotein Glutathione Peroxidase 1 (GPX1) (AID 1845191); also: nearly all actives have a fitted effect of over 65% in size; also: potency is read from the fitted curve at half-maximal effect
# Sequence of Glutathione peroxidase 1 (Homo sapiens) (P07203 whole entry, looked up): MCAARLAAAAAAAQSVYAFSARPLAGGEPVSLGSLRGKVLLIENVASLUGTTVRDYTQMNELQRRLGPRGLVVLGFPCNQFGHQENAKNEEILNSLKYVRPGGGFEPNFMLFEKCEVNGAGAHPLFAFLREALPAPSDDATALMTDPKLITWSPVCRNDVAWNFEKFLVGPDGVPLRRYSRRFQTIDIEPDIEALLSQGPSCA
# How it was run: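 10 nM GPX1 + cpd, 30 min RT; start w/ 1 mM GSH, 0.5 mM cumene hydroperoxide, 0.5 mM NADPH, 100 nM GR, 0.01% BSA; buffer 50 mM Tris-HCl pH 7.5, 2 mM EDTA, 150 mM NaCl; Fl 340/450, 0 & 15 min.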
# [2] = biological target: Phospholipid hydroperoxide glutathione peroxidase GPX4 (Homo sapiens) (UniProt P36969); assay: Primary qHTS Assay for Inhibitors of Recombinant Selenoprotein Glutathione Peroxidase 4 (GPX4) (AID 1845192); also: nearly all actives have a fitted effect of over 65% in size; also: potency is read from the fitted curve at half-maximal effect
# Sequence of Phospholipid hydroperoxide glutathione peroxidase GPX4 (Homo sapiens) (P36969 whole entry, looked up): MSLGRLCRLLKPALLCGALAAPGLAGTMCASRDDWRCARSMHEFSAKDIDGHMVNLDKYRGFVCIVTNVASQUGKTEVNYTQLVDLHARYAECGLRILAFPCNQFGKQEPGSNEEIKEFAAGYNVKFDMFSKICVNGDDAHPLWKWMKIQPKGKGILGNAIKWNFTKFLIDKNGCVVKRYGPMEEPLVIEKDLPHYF
# How it was run: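 NADPH consumption, followed by fluorescence at 340/450 nm between 0 and 15 min, reports GPX4 activity via coupled glutathione reductase (100 nM). Enzyme 200 nM was pre-exposed to compound 30 min; 0.5 mM cumene hydroperoxide and 1 mM GSH served as substrates.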
# [3] = biological target: Luciferin 4-monooxygenase (Photinus pyralis) (UniProt P08659); assay: Primary firefly luciferase (FLuc) qHTS assay for identification of artifact compounds. (AID 1845220); also: nearly all actives have a fitted effect of over 60% in size; also: potency is read from the fitted curve at half-maximal effect
# How it was run: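 Compounds sat 15 min at room temperature with 10 uM luciferin and 10 uM ATP (pH 7.6 Tris acetate). Firefly luciferase (10 nM final) was then added, and luminescence was read 5 min later. Data normalized to no-enzyme and DMSO controls were Hill-fitted.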
# [4] = Primary fluorescence-based thiol-reactive (MSTI) qHTS assay for identification of artifact compounds. (AID 1845221); also: nearly all actives have a fitted effect of over 65% in size; also: potency is read from the fitted curve at half-maximal effect
# How it was run: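 One-hour, room-temperature, dark incubation of compound with 4 uM MSTI in PBS (pH 7.4, 2% DMSO) precedes a fluorescence read at 525 nm excitation, 598 nm emission; Hill-equation fitting yields concentration-response values.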
# [5] = system: Nanoluciferase (engineered Oplophorus gracilirostris luciferase); assay: Primary Nanoluciferase (NLuc) qHTS assay for identification of artifact compounds. (AID 1845222); also: potency is read from the fitted curve at half-maximal effect
# How it was run: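 Luminescence from secreted NLuc (filtered, 1:55-diluted S16 cell medium) read 5 min after Nano-Glo substrate; compounds preincubated 15 min, RT. Hill fits of inhibition normalized to DMSO and no-enzyme.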
# [6] = Primary redox qHTS assay for identification of artifact compounds. (AID 1845223)
# How it was run: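 Amplex Red (25 uM) and HRP (250 mU/mL) in HBSS, with compounds for 15 min, then 250 uM DTT for 30 min, room temperature, dark. Fluorescence 525/598 nm read; normalized to DMSO and 10 uM DA3003; Hill fit.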
SMILES,Potency [1],Potency [2],Potency [3],Potency [4],Potency [5],outcome [6]
CCN(CC)C(=O)C1CN2CCc3cc(OC)c(OC)cc3C2CC1OC(C)=O (stereo not given),inactive,inactive,–,–,–,–
O=[N+]([O-])c1nccn1CO[C@@H](CO)[C@H](O)CO,inactive,inactive,inactive,inactive,inactive,inactive
OC1(c2ccc(Cl)c(C(F)(F)F)c2)CCN(CCCC(c2ccc(F)cc2)c2ccc(F)cc2)CC1,inactive,inactive,inactive,inactive,inactive,inactive
CCN1CCN(c2cc(-c3ccc(F)cc3)c3c(n2)CCCCCC3)CC1,inactive,inactive,inactive,inactive,inactive,inactive
CC(=O)Oc1ccc(C2(c3ccc(OC(C)=O)cc3)Oc3ccccc3NC2=O)cc1,inactive,inactive,inactive,inactive,inactive,inactive
Cc1ccccc1C(=O)N1CC/C(=N\OS(=O)(=O)O)c2ccc(Cl)cc21,inactive,inactive,inactive,inactive,26.9 µM (active),inactive
OC(CCCN1CCCCC1)(c1ccccc1)c1ccccc1,inactive,inactive,–,–,–,–
CN(C)CCOC(c1ccccc1)c1ccc(Br)cc1 (stereo not given),inactive,inactive,–,–,–,–
Cc1cccc(N(C)C(=S)Oc2ccc3c(c2)CCC3)c1,inactive,inactive,inactive,inactive,inactive,inactive
COC(=O)c1cc(Cl)ccc1NS(=O)(=O)C(F)(F)F,inactive,inactive,–,–,–,–
Cc1ccc(C(C)OC(=O)C2(C)CCC(C(=O)O)C2(C)C)cc1 (stereo not given),inactive,inactive,–,–,–,–
C[N+]1(CC2COC(c3ccccc3)(c3ccccc3)O2)CCCCC1 (stereo not given),inactive,inactive,inactive,inactive,inactive,inactive
CN1CCC(N(Cc2cccs2)c2ccccc2)CC1,inactive,inactive,inactive,inactive,inactive,inactive
Cc1c(C)c2c(c(C)c1OC(=O)CCC(=O)OCCO)CC[C@@](C)(CCC[C@H](C)CCC[C@H](C)CCCC(C)C)O2,inactive,inactive,–,–,–,–
Nc1c(I)cc(I)c(C(=O)N(CCC(=O)O)c2ccccc2)c1I,inactive,inactive,–,–,–,–
CCOC(=O)NNc1nncc2ccccc12,inactive,inactive,–,–,–,–
CCNC(=O)NCCCOc1cccc(CN2CCCCC2)c1,inactive,inactive,inactive,inactive,inactive,inactive

SMILES,Potency [1],Potency [2],Potency [3],Potency [4],Potency [5],outcome [6]
CCN(CC)CC(=O)Nc1c(C)cccc1C(=O)OC,inactive,inactive,–,–,–,–
O=C(CCCCC(=O)Nc1c(I)cc(I)c(C(=O)O)c1I)Nc1c(I)cc(I)c(C(=O)O)c1I,inactive,inactive,–,–,–,–
CCOC(=O)c1ccc(NC(=O)CN2CCCCC2)cc1,inactive,inactive,inactive,inactive,inactive,inactive
CCN(CC)CCOc1ccc(/C(=C(\Cl)c2ccccc2)c2ccccc2)cc1,inactive,inactive,inactive,inactive,inactive,inactive
CC(=O)[C@H]1CC[C@H]2[C@@H]3C=CC4=CC(=O)CC[C@@]4(C)[C@@H]3CC[C@]12C,inactive,inactive,inactive,inactive,inactive,inactive
CC(=O)OCC(=O)Nc1cc(C#N)cc(NC(=O)COC(C)=O)c1Cl,inactive,inactive,inactive,inactive,inactive,inactive
C[C@@H]1C[C@H]2[C@@H]3CCC4=CC(=O)C=C[C@]4(C)[C@@]3(F)[C@@H](O)C[C@]2(C)[C@@]1(O)C(=O)COC(=O)c1ccncc1,inactive,inactive,–,–,–,–
CCn1ccc(NS(=O)(=O)c2ccc(N)cc2)nc1=O,inactive,inactive,–,–,–,–
CCN(CC)CC(=O)OCC(=O)[C@@]1(O)CC[C@H]2[C@@H]3CCC4=CC(=O)CC[C@]4(C)[C@H]3[C@@H](O)C[C@@]21C,inactive,inactive,–,–,–,–
CO/N=C(/C(=O)N[C@@H]1C(=O)N2C(C(=O)O)=C(Cn3nnc(C)n3)CS[C@H]12)c1csc(N)n1,14.3 µM (active),inactive,inactive,inactive,inactive,inactive
CCC(C(=O)NC(=O)NC(C)=O)c1ccccc1 (stereo not given),inactive,inactive,inactive,inactive,inactive,inactive
COC(=O)C1=CO[C@@H](O)[C@@H]2C(CO)=CC[C@H]12,inactive,inactive,inactive,13.4 µM (active),inactive,inactive
COc1ccccc1N1CCN(CCN2C(=O)CC3(CCCC3)CC2=O)CC1,inactive,–,inactive,inactive,inactive,inactive
Cc1nn(-c2ccccc2)c(C)c1/C=N/N1CCN(Cc2ccccc2)CC1,inactive,inactive,inactive,inactive,inactive,inactive
O=C1NC(=O)/C(=C/c2ccc3c(c2)OC(F)(F)O3)S1,inactive,inactive,9.53 µM (active),inactive,inactive,inactive
CCCCCOc1ccc(C2SC(=O)NC2=O)cc1OCC (stereo not given),–,22.4 µM (active),inactive,inactive,inactive,inactive
CC[N+](CC)(CC)CCOC(=O)C(C1CCCC1)C1CCCC1,–,inactive,–,–,–,–
